Test results published in PubChem BioAssay (NCATS).
Results filed as inconclusive are left out. The source made the active and inactive calls. Calls come from the whole dose curve; as a rule, active = well fitted cell-killing curve with a large enough effect; inconclusive = small, poorly fitted or top-dose-only effect, or effect the other way; inactive = no such curve, though single readings can be large or run the other way.

Assay: Quantitative High-Throughput drug screen in 47 multiple myeloma cell lines against the NCATS MIPE library collection: KMS26_JCRB cell viability assay (AID 1918975); note: nearly all actives have a fitted effect of over 45% in size
Details: KMS26 myeloma cells viability, CellTiter-Glo ATP, 48 h; series mostly up to 45.8 µM; viability (% of DMSO): at the top concentration
Description: PI: Beverly A. Mock Ph.D.
Laboratory of Cancer Biology and Genetics,
Center for Cancer Research, National Cancer Institute,
National Institute of Health, Bethesda, Maryland
Drug resistance and disease progression are common in multiple myeloma (MM) patients, underscoring the need for new therapeutic combinations. […] We hypothesized that effective combinations would reduce MYC expression and enhance p16 activity. […] These preclinical data identify potentially useful drug combinations for evaluation in drug-resistant MM and reveal potential mechanisms of combined drug sensitivity.
Described herein is the primary MIPE qHTS used to cherrypick compounds. Validated compounds were then further tested for potential synergistic activiy.
[1] Peat TJ, Gaikwad SM, Dubois W, Gyabaah-Kessie N, Zhang S, Gorjifard S, Phyo Z, Andres M, Hughitt VK, Simpson RM, Miller MA, Girvin AT, Taylor A, Williams D, D'Antonio N, Zhang Y, Rajagopalan A, Flietner E, Wilson K, Zhang X, Shinn P, Klumpp-Thomas C, McKnight C, Itkin Z, Chen L, Kazandijian D, Zhang J, Michalowski AM, Simmons JK, Keats J, Thomas CJ, Mock BA. Drug combinations identified by high-throughput screening promote cell cycle transition and upregulate Smad pathways in myeloma. Cancer Lett. 2023 Aug 1;568:216284. doi: 10.1016/j.canlet.2023.216284. Epub 2023 Jun 24. PMID: 37356470; PMCID: PMC10408729.
SEQUENCE No. (e.g., 1, 2, 3, etc.); […] (e.g., Cells, Incubation, Reagent, etc.); VALUE and DESCRIPTION.
1; Cells; 5 uL; white, solid bottom 1536-well Greiner assay plate.
2; Compounds; 23 nL; Kalypsis pin tool (Wako USA) equipped with a 1536-well pin head to transfer to the assay plates.
3; Incubation; 48 hours; 37C incubation.
4; Reagent;5uL; CellTiter Glo (Promega).
5; Detector; 425V; Luminescence; Viewlux PerkinElmer.
NOTES (numbers refer to Sequence numbers above)
1. The cell-based screening methods employed in this study were like those previously published. Briefly, the corresponding myeloma cell lines were screened in 1,536-well plates with 500 cells, 5-uL per well for inhibition of cell viability (assessed by measuring ATP levels with CellTiterGlo).
2. NCATS MIPE 4.0 library of approved and investigational drugs were added using the Kalypsis pin tool. Wells treated with DMSO only for 100% viability and media only wells for 0% viability were used as controls.
3. The assay plates were covered and incubated for 48 hours in a 37C, 5% CO2 incubator with controlled humidity.
4. After 48 hours, CellTilter-GloTM luminescent substrate mix (Promega) reagent was added to the assay plate and plates we incubated for 5 min at room temperature.
5. Signal was measured as median relative luminescence units on a ViewLux (PerkinElmer) multiplate reader.
[1] Heske CM, Davis MI, Baumgart JT, Wilson K, Gormally MV, Chen L, Zhang X, Ceribelli M, Duveau DY, Guha R, Ferrer M, Arnaldez FI, Ji J, Tran HL, Zhang Y, Mendoza A, Helman LJ, Thomas CJ. Matrix Screen Identifies Synergistic Combination of PARP Inhibitors and Nicotinamide Phosphoribosyltransferase (NAMPT) Inhibitors in Ewing Sarcoma. Clin Cancer Res. 2017 Dec 1;23(23):7301-7311. doi: 10.1158/1078-0432.CCR-17-1121. Epub 2017 Sep 12. PMID: 28899971; PMCID: PMC6636827.
Potency is the fitted concentration of half-maximal effect.

Row | SMILES | Potency | viability (% of DMSO)
1 | Nc1ncnc2c1c(-c1cccc(OCc3ccccc3)c1)cn2C1CC(CN2CCC2)C1 (stereo not given) | 4.69 µM (active) | –
2 | Cc1ccccc1-n1c(Cn2nc(-c3cccc(O)c3)c3c(N)ncnc32)nc2cccc(C)c2c1=O | 11.8 µM (active) | –
3 | Cc1cc2c(cc1C1(c3ccc(C(=O)O)cn3)CC1)C(C)(C)CCC2(C)C | 14.8 µM (active) | –
4 | O=C(C=Cc1ccc(O)cc1)c1ccc(O)cc1O | 23.5 µM (active) | –
5 | CNC(=O)c1ccc2c(C(=Nc3cccc(CN(C)C)c3)c3ccccc3)c(O)[nH]c2c1 | 0.662 µM (active) | –
6 | O=C(O)CCNc1cc(N2CCc3ccccc3CC2)nc(-c2ccccn2)n1 | – | 157% (inactive)
7 | CN(C)CCN(C)C(=O)c1ccc(NC(=O)Nc2ccc(-c3nc(N4CCOCC4)c4ccn(CC(F)(F)F)c4n3)cc2)cc1 | 0.0526 µM (active) | –
8 | Cc1cc(CS(=O)(=O)c2ccccc2)cc(OCc2ccc(CN3CCC[C@H]3CO)cc2)c1 | 5.26 µM (active) | –
9 | COc1ccc2cc1Oc1ccc(cc1)C[C@H]1c3cc(c(OC)cc3CCN1C)Oc1c(OC)c(OC)cc3c1[C@H](C2)N(C)CC3 | 14.8 µM (active) | –
10 | Clc1ccc(COC(Cn2ccnc2)c2ccc(Cl)cc2Cl)c(Cl)c1 (stereo not given) | 23.5 µM (active) | –
11 | CCCCC(F)(F)[C@@]1(O)CC[C@H]2[C@H](CC(=O)[C@@H]2CCCCCCC(=O)O)O1 | – | 121% (inactive)
12 | C=C1[C@H](n2cnc3c(=O)[nH]c(N)nc32)C[C@H](O)[C@H]1CO | – | 136% (inactive)
13 | Nc1ncnc2c1ncn2[C@@H]1O[C@H](CO)[C@@H](O)[C@@H]1O | 16.6 µM (active) | –
14 | CC(C)(C)c1nc(-c2cccc(NS(=O)(=O)c3c(F)cccc3F)c2F)c(-c2ccnc(N)n2)s1 | – | 135% (inactive)
15 | CN[C@@H]1CN(c2ccc3c(=O)c(C(=O)O)cn(-c4nccs4)c3n2)C[C@@H]1OC | 18.2 µM (active) | –
16 | CC(C)(OCc1nn(Cc2ccccc2)c2ccccc12)C(=O)O | 6.62 µM (active) | –
17 | CNC1[C@H](O)C(O[C@@H]2C(O)C(O[C@H]3O[C@H]([C@@H](C)NC)CC[C@H]3N)[C@@H](N)C[C@H]2N)OC[C@]1(C)O (stereo not given in full) | – | 106% (inactive)
18 | O=C(Nc1ncc(SCCN2CCCC2)s1)[C@]1(c2ccc(S(=O)(=O)C3CC3)cc2)C[C@@H]1C1CCCCC1 | 23.5 µM (active) | –
19 | O=C(O)c1nc(=O)[nH]c(=O)[nH]1 | – | 112% [at 23.2 µM] (inactive)
20 | Nc1ccc(-c2ccc3ncc4ccc(=O)n(-c5cccc(C(F)(F)F)c5)c4c3c2)cn1 | 0.0296 µM (active) | –

Row | SMILES | Potency | viability (% of DMSO)
21 | C[C@H](c1ccc(F)cc1CCCC(=O)O)N(c1cc(F)ccc1F)S(=O)(=O)c1ccc(Cl)cc1 | 0.743 µM (active) | –
22 | Nc1[nH]nc2nnc(-c3c(-c4ccccc4)nn4ccccc34)cc12 | – | 126% (inactive)
23 | CN(C)N=Nc1nc[nH]c1C(N)=O | 20.9 µM (active) | –
24 | CC1=C(CC(=O)O)c2cc(F)ccc2C1=Cc1ccc(S(C)=O)cc1 (stereo not given) | 2.09 µM (active) | –
25 | O=C(NCCCCN1CCOCC1)c1cc2ccccc2o1 | – | 121% (inactive)
26 | CC(=O)NCCC(=O)N[C@@H](CCC(N)=O)C(=O)N[C@@H](CO)C(=O)N[C@@H](CCC(N)=O)C(=O)N[C@@H](CCC(N)=O)C(=O)N[C@H](C(=O)N[C@@H](Cc1ccccc1)C(=O)N[C@]1(C)CCCCCCC=CCCC[C@@](C)(C(=O)N[C@@H](CCC(N)=O)C(=O)N[C@@H](CC(N)=O)C(N)=O)NC(=O)[C@H](CC(C)C)NC(=O)[C@H](CC(C)C)NC(=O)[C@@H](CCCNC(=N)N)NC(=O)[C@H](Cc2c[nH]c3ccccc23)NC(=O)[C@H](CC(C)C)NC(=O)[C@H](CC(N)=O)NC1=O)[C@H](C)O | 14.8 µM (active) | –
27 | CCN1CCC(n2cc(CNc3cc(Cl)c4ncc(C#N)c(Nc5ccc(F)c(Cl)c5)c4c3)nn2)CC1 | 8.33 µM (active) | –
28 | O=C1Nc2ccc(I)cc2C1=Cc1cc(Br)c(O)c(Br)c1 | 16.6 µM (active) | –
29 | CC1C(=O)OC2C(O)C34C5CC(C(C)(C)C)C36C(OC(=O)C6O)OC4(C(=O)O5)C12O (stereo not given) | – | 123% (inactive)
30 | CC(=O)OCC(=O)[C@@]12OC(C)(C)O[C@H]1C[C@H]1[C@@H]3C[C@H](F)C4=CC(=O)C=C[C@]4(C)[C@@]3(F)[C@@H](O)C[C@@]12C | – | 110% (inactive)
31 | CN[C@H]1[C@@H](O[C@@H]2[C@H](O[C@@H]3[C@@H](O)[C@@H](O)[C@@H](N=C(N)N)[C@@H](O)[C@@H]3N=C(N)N)O[C@H](C)[C@@]2(O)C=O)O[C@@H](CO)[C@@H](O)[C@H]1O | – | 136% [at 15.3 µM] (inactive)
32 | CC(NCCc1ccc(O)cc1)C(O)c1ccc(O)cc1 (stereo not given) | – | 109% (inactive)
33 | O=C(c1ccc(C=Cc2n[nH]c3ccccc23)cc1)N1CCNCC1 | 16.6 µM (active) | –
34 | C[C@]12CCC3=C4CCC(=O)C=C4CC[C@@H]3[C@H]1CC[C@@]2(O)CC#N | – | 153% (inactive)
35 | O=C(O)CCC=CCC[C@@H]1[C@H](N2CCCCC2)[C@@H](O)C[C@@H]1OCc1ccc(-c2ccccc2)cc1 | – | 125% (inactive)
36 | O=c1[nH]nc(OCCCc2ccc(Cl)cc2)c(NCc2cccnc2)c1Br | 14.8 µM (active) | –
37 | O=C(Nc1cccc(Cl)c1)Nc1ncc(CCNc2ncnc3ccsc23)s1 | 2.64 µM (active) | –
38 | CC[C@H](CC#N)OC(=O)N[C@@H](C)c1cccc(NC(=O)Nc2ccc(-c3cnco3)c(OC)c2)c1 | 20.9 µM (active) | –
39 | CCC[C@H](Nc1nc(-c2ccc(NC(=O)NCC)c(OC)c2)ncc1C)c1cccnc1 | 0.0209 µM (active) | –
40 | CN1CCC[C@H]1CCO[C@](C)(c1ccccc1)c1ccc(Cl)cc1 | – | 132% (inactive)
